Source: PubChem BioAssay
Only some compounds are listed: those with a hit (about 19% of all), similar ones and a draw of the others.
TDP1 cell noCPT: qHTS for Inhibitors of human tyrosyl-DNA phosphodiesterase 1 (TDP1): qHTS in cells in absence of CPT. DT40 Tdp1-/- hTDP1 cells, no CPT, ATP luminescence, 48 h. Potency, µM (highest dose often 46.2 µM), for the others: at the highest dose activity change, negative = growth inhibition, hits mostly inhibitors. hit rate 15% among 420,000. AID 686978, 2013; also: potency is read from the fitted curve at half-maximal effect; nearly all actives have a fitted effect of over 55% in size
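Growth of hTDP1-complemented DT40 Tdp1-knockout cells is measured by ATP luminescence after at least 48 hr compound exposure at 37 °C, with DMSO substituting for the 20 nM CPT used in the parallel screen.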
DT40 TDP1 CPT: growth inhibition of DT40 Tdp1-/-;hTDP1 cells with camptothecin (screen for TDP1 inhibitors). Potency, µM (series often up to 46.2 µM), inactives show top-dose activity change, negative = growth inhibition, usual class: inhibitors. chicken DT40 Tdp1-/-;hTDP1 cells + 20 nM CPT, ATP luminescence, 48 h. hit rate 12% among 420,000. AID 686979; also: potency is read from the fitted curve at half-maximal effect; nearly all actives have a fitted effect of over 55% in size
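Chicken DT40 Tdp1-/- cells stably complemented with human TDP1 were seeded at 400 cells/well in medium containing 20 nM camptothecin, exposed to pin-transferred compounds, and grown at 37 °C for at least 48 hr. Viability was read as ATP luminescence.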
TDP1 block: inhibitors of human tyrosyl-DNA phosphodiesterase TDP1. Q9NUW8. recombinant TDP1, AlphaScreen DNA substrate cleavage. Potency, µM (doses to about 130 µM), for the others: at the highest dose activity change, negative = inhibition, most hits filed as inhibitors. hit rate 0.28% among 350,000. AID 485290; also: potency is read from the fitted curve at half-maximal effect; nearly all actives have a fitted effect of over 40% in size
Target sequence (Q9NUW8 whole entry, looked up): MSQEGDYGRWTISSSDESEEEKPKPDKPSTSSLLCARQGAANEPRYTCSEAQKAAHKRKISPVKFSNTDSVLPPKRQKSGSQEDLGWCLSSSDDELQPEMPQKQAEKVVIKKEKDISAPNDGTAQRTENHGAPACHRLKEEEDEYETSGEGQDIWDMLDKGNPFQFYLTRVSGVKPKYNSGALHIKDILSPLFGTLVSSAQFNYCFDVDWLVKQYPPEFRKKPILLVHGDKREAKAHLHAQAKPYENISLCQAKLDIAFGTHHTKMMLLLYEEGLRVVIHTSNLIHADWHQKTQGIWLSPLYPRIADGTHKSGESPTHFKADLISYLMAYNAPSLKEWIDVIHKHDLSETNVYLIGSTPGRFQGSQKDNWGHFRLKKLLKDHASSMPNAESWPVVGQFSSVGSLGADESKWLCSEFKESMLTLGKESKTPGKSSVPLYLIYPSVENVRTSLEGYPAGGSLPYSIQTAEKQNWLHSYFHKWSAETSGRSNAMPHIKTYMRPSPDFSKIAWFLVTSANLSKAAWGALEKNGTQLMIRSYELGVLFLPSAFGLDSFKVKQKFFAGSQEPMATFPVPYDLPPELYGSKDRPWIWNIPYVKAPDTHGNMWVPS
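Steps: enzyme plus compound, 15 min RT; add biotin/phosphotyrosine-FITC oligonucleotide (15 nM final), react 5 min; add donor/acceptor beads (10 ug/ml final), 10 min; read AlphaScreen. Tdp1 at 1 nM final.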
Giardia killer: Giardia lamblia killing | AID 540267 | Giardia lamblia trophozoite viability | hit rate 0.15% among 340,000 | activity change, % at 7.66 µM, hits read low; in the data active = activity change below about -80%; inconclusive = between about -30% and that limit;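 also: parasites exposed to compound for two days anaerobically before the ATP read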
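Compounds were tested on trophozoites seeded at 100 cells/well and held 48 hrs at 37 deg C anaerobically. An ATP-based luminescent kit measured the remaining live cells.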
IL-1B inflam inh: blocks inflammasome-driven IL-1 beta release; activity change, % at 57.5 µM; AID 743279; hit rate 4.7% among 360,000; THP-1 LPS/ATP IL-1B secretion, AlphaLISA, 16 h; active compounds read low; in the data active = activity change below about -50%; inconclusive = mostly about -30% to -49%
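Secreted IL-1B measured by AlphaLISA bead assay after 16 h compound exposure of THP-1 cells; compounds (final up to 57.5 uM) added 1 h before LPS (250 ng/mL) and ATP (1.25 mM) stimulation; lower signal means less secretion.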
ELG1 DNA repair: blocks ELG1-dependent DNA repair in HEK293T cells. HEK293T ELG1-luciferase reporter, luminescence, 16 h; DNA damage induced by 5-fluorouridine. Potency, µM (series often up to 46.1 µM), for the others: at the top dose activity change, negative = inhibition, usual class: inhibitors. hit rate 2.3% among 330,000; also: potency is read from the fitted curve at half-maximal effect; nearly all actives have a fitted effect of over 55% in size
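Reporter activity after DNA damage by 5-fluorouridine is monitored. Compound-treated cells incubate 16 hr at 37 °C, then ONE-Glo is added for 30 min before luminescence reading.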
* = called active by the depositor; ? = inconclusive; · = not tested or not shown; [ ] = another dose, or the depositor's remark. Unless noted, calls follow the shape of the dose curve; as a rule, active = well fitted curve in the direction sought with a large enough effect; inconclusive = small, poorly fitted or top-dose-only effect, or another doubt; inactive = no such curve, though single readings can be large; an effect the other way counts as inactive or inconclusive. % is scaled to controls: 0 for no effect and ±100 for the full control effect.

SMILES | TDP1 cell noCPT | DT40 TDP1 CPT | TDP1 block | Giardia killer | IL-1B inflam inh | ELG1 DNA repair
CC(=O)c1cccc(Nc2nn(-c3ccc(OC(F)(F)F)cc3)nc2C(C)=O)c1 | -21% | ? | 0% | · | · | ·
CCOc1ccc(CCn2c(-c3ccco3)nc3ccccc3c2=O)cc1OCC | 0.82µM* | 1.3µM* | 8% | 12 | -57* | 9.2µM*
CCCC(CCC)C(=O)Nc1cc(-c2cn3cccnc3n2)ccc1OC | -12% | 7% | 1% | · | · | ·
COc1ccc2c(c1)c(C)cc[n+]2Cc1ccccc1 | 1.6µM* | 2.6µM* | · | -14 | -26 | 15%
CC(=O)c1c(C)nn(CC(O)COc2ccc3c(c2)CCC3)c1C (centres undefined) | 16µM* | ? | 7% | 24 | ? | ?
Cc1cccc(C(=O)Nc2cccc3c2CCCC3)c1 | 9.2µM* | 18µM* | · | 13 | -5 | -2%
CC1=NN(C(=O)c2ccccc2Br)C(O)(c2ccc(Cl)cc2)C1 (centres undefined) | -24% | 2% | 2% | 28 | 7 | -5%
COc1cc(C(O)c2nc(-c3ccccc3OC)cs2)ccc1F (centres undefined) | ? | ? | · | · | -9 | ·
CCOc1ccc(CSC2=NCCN2)cc1[N+](=O)[O-] | 16µM* | ? | 5% | 1 | -61* | -7%
CCCCc1nc2ccn(CC(=O)N(C)C)c(=O)c2n1Cc1ccc(-c2ccccc2-c2nn[nH]n2)cc1 | · | · | -1% | · | · | ·
O=C(CSc1nc2ccccc2[nH]1)Nc1cccc(S(=O)(=O)N2CCOCC2)c1 | ? | ? | 5% | -7 | ? | ?
CCOC(=O)C1=CCC(c2ccc(CC)cc2)N(S(=O)(=O)c2ccc(C)cc2)C1 (centres undefined) | 9.2µM* | 23µM* | · | · | 47 | ·
CN(Cc1ccon1)C(=O)C1CCC(=O)N(Cc2ccc(Cl)cc2)C1 (centres undefined) | 3% | 1% | 5% | -2 | 5 | -1%
COc1cc(/C=N/Nc2ncnc3sc4c(c23)CCC4)ccc1O | ? | ? | 5% | 6 | -27 | ?
Cc1ccc(S(=O)(=O)N(CC(=O)Nc2ccc(F)cc2F)Cc2ccc(F)cc2)cc1 | 21µM* | 18µM* | 1% | · | · | ·
Cc1ccc(CN2CCc3nnc(C(C)NC(=O)c4cc(F)ccc4F)n3CC2)o1 (centres undefined) | -8% | 12% | · | · | · | ·
CCC(C)(C)NS(=O)(=O)c1cc(-c2cc(C)no2)ccc1C | ? | ? | 5% | · | · | ·
Cc1cccc(C)c1C(O)c1ncc(-c2ccccc2F)[nH]1 (centres undefined) | ? | 21µM* | · | · | 22 | ·
O=NNc1nc2ccccc2n1Cc1ccccc1 | 2.3µM* | 4.6µM* | · | -6 | 201 | ?
CCOC(=O)C1CC2CC(C1)CN(C(=O)C1CCCCC1)C2 (centres undefined) | -4% | -14% | -3% | -15 | 15 | 9%
CCNc1nc(NCC)n2c(SCC(=O)Nc3ccc(CC)cc3)nnc2n1 | ? | 21µM* | -7% | -14 | -1 | -4%
Cc1ccc(C)c(N2CCN(C(=O)Cn3c(=O)c4cccn4c4ccc(F)cc43)CC2)c1 | -21% | -10% | 3% | · | · | ·
O=C(C1CCCN(S(=O)(=O)c2ccccc2)C1)N1CCCCC1 (centres undefined) | -7% | -22% | 3%[56.1 µM] | -1 | 43 | 7%
N#CCCn1c(=O)c(-c2cc(F)cc(F)c2)nc2cnc(OCc3ccccc3)nc21 | ? | -26% | · | · | · | ·
O=C(NC(Nc1cc(C(F)(F)F)ccc1Cl)C(=O)c1ccccc1)c1ccccc1 (centres undefined) | 21µM* | ? | 6% | 3 | -4 | 12%
SMILES | TDP1 cell noCPT | DT40 TDP1 CPT | TDP1 block | Giardia killer | IL-1B inflam inh | ELG1 DNA repair
CCOc1ccc(C2c3[nH]c4ccccc4c3CCN2C(=O)CSc2ccccc2)cc1 (centres undefined) | 21µM* | ? | 4% | · | · | ·
Cc1cc(N2CCN(C)CC2)ccc1NC(=O)c1cccc(S(=O)(=O)N2CCc3ccccc3C2)c1 | 18µM* | 23µM* | 4% | 4 | -103* | 16%
Cc1onc(-c2ccccc2Cl)c1C(=O)Oc1cc(F)cc(F)c1 | -9% | -16% | 3% | · | · | ·
CC(=O)Nc1cccc(-c2ccnc3c2CC(C(=O)NCc2cccc(Cl)c2)O3)c1 (centres undefined) | 4.1µM* | 3.3µM* | · | · | 51 | ·
CCN1C(=O)[C@H]2[C@@H](c3ccc(-c4ccc(C(C)=O)cc4)cc3)N[C@@](C)(C(=O)OC)[C@H]2C1=O | -24% | ? | 1% | -6 | 33 | ?
O=C(NC1CCCC1)c1sc(=S)n2c1[nH]c(=O)c1ccccc12 | ? | 21µM* | 6% | -4 | -85* | ?
COc1ccc(OC)c(NC(=O)Nc2ccc(Cl)cc2)c1 | -27% | -22% | 4% | 3 | -66* | -5%
CCc1nc2ccc(C(=O)NCc3cccs3)cn2c1N(C)Cc1nccs1 | 21µM* | ? | · | · | -54* | ·
O=C(c1ccccc1)c1ccc2nc(Nc3ccccc3Cl)c3nncn3c2c1 | ? | ? | 6% | · | · | ·
CC1(C(=O)Nc2cnc3ccccc3c2)CCN1C(=O)CCc1ccccc1 (centres undefined) | 18µM* | 18µM* | · | · | -16 | ·
CCCC(=O)NC(c1ccc(OCC)cc1)c1ccc(OC)c(OC)c1 (centres undefined) | -5% | -6% | · | 3 | 16 | ?
Cc1cc(S(=O)(=O)NC2CC(C)(C)NC(C)(C)C2)c(Cl)cc1Cl | ? | ? | · | ? | -14 | ?
CC(=O)c1ccc(NC(=O)C[n+]2cccc(C)c2)cc1 | -4% | 8% | 2% | -1 | -6 | 9%
CC(C)(C)c1cc(Cl)ccc1OCCOCCN1CCCC1 | 13µM* | ? | 3% | 6 | -75* | -12%
CCCCCC(=O)N1C[C@H](n2cc(C3CC3)nn2)[C@@H](O)C[C@@H]1c1ccccc1 | ? | -29% | · | · | 12 | ·
CC1(C)Cc2c(sc(NC(=O)COc3ccccc3)c2C#N)C(C)(C)N1 | -28% | ? | 1% | -1 | -6 | 0%
COc1ccc(CCNCc2c(OC)ccc3ccccc23)cc1OC | ? | 16µM* | · | -27 | ? | 1%
O=C(Nc1ccc([N+](=O)[O-])cc1Cl)c1cc(Br)ccc1O | 0.45µM* | 0.79µM* | 4% | ? | · | ·
